PubChem BioAssay (Tox21)
Records with an inconclusive call do not appear. Calls of active or inactive are those of the source. Unless noted, calls come from the whole dose curve; as a rule, active = well fitted curve in the direction sought with a large enough effect in the repeat runs; inconclusive = weak or mixed curves; inactive = no such curve, though single readings can be large; an effect the other way counts as inactive or inconclusive.

How the values were obtained:
[1] = qHTS assay for small molecule agonists of the p53 signaling pathway (AID 651631; calls by dose curve; note: nearly all actives have a fitted effect of over 15% in size)
Method in brief: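 Beta-lactamase reporter activity under p53 response elements was quantified in HCT-116 cells by FRET fluorescence, following 16 h incubation with test compounds at 37 °C and 2 h substrate development at room temperature.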

[2] = qHTS assay for small molecules that induce genotoxicity in human embryonic kidney cells expressing luciferase-tagged ATAD5 (AID 651632); note: nearly all actives have a fitted effect of over 15% in size
Method in brief: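 Test compounds were delivered by pin tool onto HEK293T reporter cells (2,000/well) expressing ATAD5 fused to luciferase. After 16 hr at 37C, 5% CO2, Amplite was added for 30 min at room temperature and luminescence was measured.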

[3] = qHTS assay for small molecule agonists of the p53 signaling pathway - cell viability (AID 651633; calls by dose curve;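 note: p53RE-bla HCT reporter cells with a stable beta-lactamase p53 reporter; series mostly up to about 83 µM; nearly all actives have a fitted effect of over 30% in size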)
Method in brief: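 p53RE-bla cells, seeded at 4,000 per well and rested 5 h at 37 C/5% CO2, received compounds in DMSO for 16 h at 37 C. CellTiter-Glo was then added, and luminescence was read after 30 min at room temperature to gauge cytotoxicity.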

[4] = qHTS assay for small molecules that induce genotoxicity in human embryonic kidney cells expressing luciferase-tagged ATAD5 - cell viability (AID 651634; calls by dose curve; note: nearly all actives have a fitted effect of over 25% in size)
Method in brief: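 Quantitative high-throughput format. HEK293T cells expressing ATAD5 fused to luciferase were plated at 2,000 cells/well and treated 15.5 hr with compound versus DMSO. Viability was determined by fluorescent live-cell protease substrate, 30 min at 37C.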

[5] = qHTS assay for small molecule disruptors of the mitochondrial membrane potential - cell viability (AID 720634; calls by dose curve;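 note: human HepG2 liver cancer cells; series mostly up to about 83 µM; nearly all actives have a fitted effect of over 20% in size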)
Method in brief: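 Same-well counter-screen: following the MMP dye addition, CellTiter-Glo was added to 1 hr compound-treated HepG2 cells and luminescence read after 30 min at room temperature.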

[6] = qHTS assay for small molecule disruptors of the mitochondrial membrane potential (AID 720635)
Method in brief: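 HepG2 cells (2,000/well) attached overnight at 37C, then took compound for 1 hr at 37C, 5% CO2. Mito-MPS dye was added for 30 min; fluorescence was read at 490/535 nm (monomers) and 540/590 nm (aggregates).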

[7] = qHTS assay to test for compound auto fluorescence at 590 nm (red) in HepG2 cells (AID 720674)
Method in brief: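 Rose Bengal sodium served as the red fluorophore standard. HepG2 monolayers (overnight attachment, MEM with 10% FBS) were exposed to test compounds for 1 hr at 37 C and read at Ex 540/Em 590 nm.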

[8] = qHTS assay to test for compound auto fluorescence at 535 nm (green) in HepG2 cells (AID 720675)
[9] = qHTS assay to test for compound auto fluorescence at 460 nm (blue) in HEK293 cells (AID 720678)
Method in brief: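 HEK293 cells (2,000 per well, medium with 10% dialyzed FBS) attached for 4-5 hr at 37C, then received compound and stood overnight at 37C, 5% CO2. Blue fluorescence was read at Ex/Em 405/460 nm and expressed relative to triamterene.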

[10] = qHTS assay to test for compound auto fluorescence at 590 nm (red) in HEK293 cells (AID 720679)
Method in brief: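 HEK293 cells (2,000/well, medium with 10% dialyzed FBS) attached for 4-5 hr at 37C, received 23 nL compound and were incubated overnight at 37C, 5% CO2. Red fluorescence was then read at 540/590nm Ex/Em, referenced to Rose Bengal sodium.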

[11] = qHTS assay to test for compound auto fluorescence at 535 nm (green) in HEK293 cells (AID 720680)
[12] = qHTS assay to test for compound auto fluorescence at 460 nm (blue) in HEK293 cell free culture (AID 720681)
Method in brief: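 Test compounds were pinned into cell-free culture medium (DMEM with 10% FBS) and fluorescence was read directly at Ex/Em 405/460 nm. Signals were expressed as fluorescence equivalents of triamterene, with DMSO vehicle as control.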

[13] = qHTS assay to test for compound auto fluorescence at 535 nm (green) in HEK293 cell free culture (AID 720682)
Method in brief: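 Each library compound, or DMSO control, is added by pintool to medium alone, comprising DMEM and 10% FBS. Emission at 535 nm following 485 nm excitation is quantified against fluorescein.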

[14] = qHTS assay to test for compound auto fluorescence at 590 nm (red) in HEK293 cell free culture (AID 720683)
Method in brief: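 Tox21 10K library compounds were pinned into cell-free DMEM with 10% FBS and fluorescence was read at excitation 540 nm. Activity is expressed as Rose Bengal sodium equivalency.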

[15] = qHTS assay to test for compound auto fluorescence at 590 nm (red) in HepG2 cell free culture (AID 720684)
Method in brief: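 Readout: intrinsic compound fluorescence at 590 nm emission after 540 nm excitation, scaled to Rose Bengal sodium. Matrix was cell-free MEM with 10% FBS; DMSO vehicle wells served as control.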

[16] = qHTS assay to test for compound auto fluorescence at 460 nm (blue) in HepG2 cell free culture (AID 720685)
Method in brief: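 Cell-free plates of MEM plus 10% FBS received 23 nL compound or DMSO vehicle; blue-channel (405/460 nm) intensity scored against triamterene as reference fluorophore.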

[17] = qHTS assay to test for compound auto fluorescence at 535 nm (green) in HepG2 cell free culture (AID 720686)
[18] = qHTS assay to test for compound auto fluorescence at 460 nm (blue) in HepG2 cells (AID 720687)
Method in brief: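 Cells (2,000/well in MEM with 10% FBS) attached overnight at 37 C, then were exposed to compound or DMSO for 1 hr at 37 C, 5% CO2. Fluorescence read at Ex/Em 405/460 nm, expressed as triamterene-equivalent signal.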

[19] = target: Glucocorticoid receptor (Homo sapiens) (UniProt P04150); assay: qHTS assay to identify small molecule agonists of the glucocorticoid receptor (GR) signaling pathway (AID 720691; active = well fitted activation curve with a large enough effect in the signal ratio in the repeat runs, not every such curve was filed as active; the % refers to the signal ratio)
Chain of Glucocorticoid receptor (Homo sapiens) (P04150 whole entry, looked up): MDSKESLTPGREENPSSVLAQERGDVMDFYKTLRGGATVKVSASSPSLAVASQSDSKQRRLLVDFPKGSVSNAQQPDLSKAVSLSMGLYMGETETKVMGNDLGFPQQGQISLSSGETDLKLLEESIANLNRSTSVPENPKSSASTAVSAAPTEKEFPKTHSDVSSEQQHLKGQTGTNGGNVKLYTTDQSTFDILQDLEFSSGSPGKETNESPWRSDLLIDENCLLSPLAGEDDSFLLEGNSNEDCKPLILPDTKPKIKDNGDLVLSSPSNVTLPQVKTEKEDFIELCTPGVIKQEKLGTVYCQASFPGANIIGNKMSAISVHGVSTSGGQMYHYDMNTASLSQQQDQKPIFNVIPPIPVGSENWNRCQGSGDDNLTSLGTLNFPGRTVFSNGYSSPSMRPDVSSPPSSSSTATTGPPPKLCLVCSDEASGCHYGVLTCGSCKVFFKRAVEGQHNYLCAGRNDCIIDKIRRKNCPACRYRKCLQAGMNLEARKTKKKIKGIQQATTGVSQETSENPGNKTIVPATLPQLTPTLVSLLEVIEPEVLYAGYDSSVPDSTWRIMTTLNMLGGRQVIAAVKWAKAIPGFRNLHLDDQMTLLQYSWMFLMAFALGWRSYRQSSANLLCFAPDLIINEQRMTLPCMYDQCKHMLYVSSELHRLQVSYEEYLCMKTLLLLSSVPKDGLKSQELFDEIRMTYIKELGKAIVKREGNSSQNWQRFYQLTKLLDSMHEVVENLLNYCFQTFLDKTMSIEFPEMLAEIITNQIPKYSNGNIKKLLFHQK
Method in brief: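 A HeLa cervical cancer line expressing GR and a glucocorticoid response element-driven beta-lactamase gene is treated with compounds for 18 h; LiveBLAzer B/G FRET substrate is then applied and fluorescence read.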

[20] = target: Glucocorticoid receptor (Homo sapiens) (UniProt P04150); assay: qHTS assay to identify small molecule antagonists of the glucocorticoid receptor (GR) signaling pathway (AID 720692; active = well fitted inhibition curve with a large enough effect in the signal ratio in the repeat runs, not every such curve was filed as active; the % refers to the signal ratio)
Method in brief: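 GRE-bla HeLa line, dex-stimulated (5 nM final). Compound exposure 18 h, 37 C. Beta-lactamase FRET read after 2 h RT substrate.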

Measured: Potency

CCOC(=O)c1ccccc1
inactive: [1] | [2] | [3] | [4] | [5] | [6] | [7] | [8] | [9] | [10] | [11] | [12] | [13] | [14] | [15] | [16] | [17] | [18] | [19]

CCC(C)(CCCC(C)C)OC(C)=O (stereo not given)
inactive: [1] | [2] | [3] | [4] | [5] | [6] | [7] | [8] | [9] | [10] | [11] | [12] | [13] | [14] | [16] | [17] | [18] | [19] | [20]

CC(CC=O)CC(C)(C)C (stereo not given)
inactive: [1] | [2] | [3] | [4] | [5] | [6] | [7] | [8] | [9] | [10] | [11] | [12] | [13] | [14] | [15] | [16] | [17] | [18]

CCN1CCOCC1
inactive: [1] | [2] | [3] | [4] | [5] | [6] | [7] | [8] | [9] | [10] | [11] | [12] | [14] | [15] | [16] | [17]

CO/N=C(\C(=O)N[C@@H]1C(=O)N2C(C(=O)O)=C(CSc3nc(=O)c(O)nn3C)CS[C@H]12)c1csc(N)n1
inactive: [1] | [2] | [3] | [4] | [5] | [6] | [7] | [8] | [9] | [10] | [11] | [12] | [14] | [15] | [16] | [17] | [18] | [19] | [20]

CCNS(=O)(=O)c1ccc(C)cc1
inactive: [1] | [2] | [3] | [4] | [5] | [6] | [7] | [8] | [9] | [10] | [11] | [12] | [13] | [14] | [15] | [16] | [17] | [18] | [19]

CCCC(C)C(=O)OCC (stereo not given)
inactive: [1] | [2] | [3] | [4] | [5] | [6] | [7] | [8] | [9] | [10] | [11] | [12] | [13] | [14] | [15] | [16] | [17] | [18] | [20]

C=CN1CCCCCC1=O
inactive: [1] | [2] | [3] | [4] | [5] | [6] | [7] | [8] | [9] | [10] | [11] | [12] | [14] | [15] | [16] | [17] | [19] | [20]

COc1ccc2cc1Oc1cc3c(cc1OC)CC[N+](C)(C)[C@H]3Cc1ccc(cc1)Oc1c(OC)c(OC)cc3c1[C@@H](C2)[N+](C)(C)CC3
inactive: [1] | [2] | [3] | [4] | [5] | [6] | [7] | [8] | [9] | [10] | [11] | [12] | [13] | [14] | [15] | [16] | [17] | [18] | [19] | [20]

COCCOC[C@H](CC1(C(=O)NC2CCC(C(=O)O)CC2)CCCC1)C(=O)Oc1ccc2c(c1)CCC2 (stereo not given in full)
inactive: [1] | [2] | [3] | [4] | [5] | [6] | [7] | [8] | [9] | [10] | [11] | [12] | [13] | [14] | [16] | [17] | [18] | [20]

O=C(CO)[C@@H](O)[C@H](O)[C@@H](O)CO
inactive: [1] | [2] | [3] | [4] | [5] | [6] | [7] | [8] | [9] | [10] | [11] | [12] | [14] | [15] | [16] | [17] | [18] | [19]

C[N+]1(CC2COC(c3ccccc3)(c3ccccc3)O2)CCCCC1 (stereo not given)
inactive: [1] | [2] | [3] | [4] | [5] | [6] | [7] | [8] | [9] | [10] | [11] | [12] | [14] | [15] | [16] | [17] | [18] | [20]

O=C(O)c1cc(C(=O)O)cc(C(=O)O)c1
inactive: [1] | [2] | [3] | [4] | [5] | [6] | [7] | [8] | [9] | [10] | [11] | [12] | [13] | [14] | [15] | [16] | [17] | [18] | [19] | [20]

NC(=O)N[C@@H](CCC(=O)O)C(=O)O
inactive: [1] | [2] | [3] | [4] | [5] | [6] | [7] | [8] | [9] | [10] | [11] | [12] | [13] | [14] | [16] | [17] | [18] | [19] | [20]
